PubChem BioAssay AID1159580 (chemical genetic matrix, 2015)
Out of some 5,500 compounds screened, about 2,000 (36%) were called active. Not shown: some 18% with an inconclusive outcome. Rule as the data show it: active = normalized growth mostly below about 0.91 (no sharp cut-off); inconclusive = no clear call, values can overlap the other calls; inactive = mostly above about 0.92. The list shows a part of the results.

Experiment: chemical genetic growth profiling, strain panel (AID 1159580);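 also: tested at 20 µM; growth read once vehicle control cultures reached saturation at 30 °C; 1 = growth at the plate median or of vehicle wells; lower values mean less growth of the strain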
Settings: growth OD

Measured: normalized growth

C=C(C)C1CCC(C)(O)C2CC3OC3(C)C2C1 (stereo unspecified)
inactive: S. cerevisiae deletion strains, locus YAL013W, strain DEP1, stronger effect = lower value 1.01 | S. cerevisiae deletion strains, locus YBR021W, strain FUR4, stronger effect = lower value 1.02 | S. cerevisiae deletion strains, locus YBR229C, strain ROT2, stronger effect = lower value 1.01 | S. cerevisiae deletion strains, locus YCL029C, strain bik1, stronger effect = lower value 1.02 | S. cerevisiae deletion strains, locus YDL035C, strain GPR1, stronger effect = lower value 1.01 | S. cerevisiae deletion strains, locus YDL074C, strain BRE1, stronger effect = lower value 0.99 | S. cerevisiae deletion strains, locus YDL101C, strain DUN1, stronger effect = lower value 0.999 | S. cerevisiae deletion strains, locus YDL134C, strain PPH21, stronger effect = lower value 1 | S. cerevisiae deletion strains, locus YDL185W, strain tfp1, stronger effect = lower value 1.01 | S. cerevisiae deletion strains, locus YDL192W, strain arf1, stronger effect = lower value 1.02 | S. cerevisiae deletion strains, locus YDR101C, strain arx1, stronger effect = lower value 1 | S. cerevisiae deletion strains, locus YDR150W, strain NUM1, stronger effect = lower value 1.02 | S. cerevisiae deletion strains, locus YDR162C, strain NBP2, stronger effect = lower value 0.995 | S. cerevisiae deletion strains, locus YDR318W, strain mcm21, stronger effect = lower value 1.02 | S. cerevisiae deletion strains, locus YDR388W, stronger effect = lower value 1.01 | S. cerevisiae deletion strains, locus YDR502C, strain sam2, stronger effect = lower value 1.01 | S. cerevisiae deletion strains, locus YEL061C, strain CIN8, stronger effect = lower value 1 | S. cerevisiae deletion strains, locus YER110C, stronger effect = lower value 1.01 | S. cerevisiae deletion strains, locus YER155C, strain BEM2, stronger effect = lower value 0.999 | S. cerevisiae deletion strains, locus YER167W, strain BCK2, stronger effect = lower value 1.01 | S. cerevisiae deletion strains, locus YGL078C, strain dbp3, stronger effect = lower value 1.01 | S. cerevisiae deletion strains, locus YGL086W, strain mad1, stronger effect = lower value 1.02 | S. cerevisiae deletion strains, locus YGL248W, strain PDE1, stronger effect = lower value 1 | S. cerevisiae deletion strains, locus YGR078C, strain PAC10, stronger effect = lower value 0.995 | S. cerevisiae deletion strains, locus YGR135W, strain pre9, stronger effect = lower value 1 | S. cerevisiae deletion strains, locus YGR229C, strain SMI1, stronger effect = lower value 1.03 | S. cerevisiae deletion strains, locus YGR252W, strain gcn5, stronger effect = lower value 1.01 | S. cerevisiae deletion strains, locus YHR030C, strain SLT2, stronger effect = lower value 1 | S. cerevisiae deletion strains, locus YHR079C, strain IRE1 (second series), stronger effect = lower value 1.01 | S. cerevisiae deletion strains, locus YHR094C, strain hxt1, stronger effect = lower value 1.01 | S. cerevisiae deletion strains, locus YHR129C, strain ARP1, stronger effect = lower value 1 | S. cerevisiae deletion strains, locus YHR200W, strain rpn10, stronger effect = lower value 1.01 | S. cerevisiae deletion strains, locus YIL066C, strain RNR3, stronger effect = lower value 1.01 | S. cerevisiae deletion strains, locus YIL073C, strain SPO22, stronger effect = lower value 1.07 | S. cerevisiae deletion strains, locus YIL125W, strain kgd1, stronger effect = lower value 1.01 | S. cerevisiae deletion strains, locus YIR030C, strain dcg1, stronger effect = lower value 1 | S. cerevisiae deletion strains, locus YJL095W, strain BCK1, stronger effect = lower value 0.978 | S. cerevisiae deletion strains, locus YJL134W, strain LCB3, stronger effect = lower value 1.01 | S. cerevisiae deletion strains, locus YJL168C, strain set2, stronger effect = lower value 1 | S. cerevisiae deletion strains, locus YJL187C, strain SWE1 (second series), stronger effect = lower value 1.01 | S. cerevisiae deletion strains, locus YJR043C, strain POL32, stronger effect = lower value 1.03 | S. cerevisiae deletion strains, locus YJR075W, strain HOC1, stronger effect = lower value 1.06 | S. cerevisiae deletion strains, locus YKL009W, strain mrt4, stronger effect = lower value 1.02 | S. cerevisiae deletion strains, locus YKL068W, stronger effect = lower value 1.01 | S. cerevisiae deletion strains, locus YKL085W, strain MDH1 (second series), stronger effect = lower value 1 | S. cerevisiae deletion strains, locus YKL085W, strain MDH1, stronger effect = lower value 1 | S. cerevisiae deletion strains, locus YKL190W, strain CNB1, stronger effect = lower value 1 | S. cerevisiae deletion strains, locus YKR001C, strain vps1, stronger effect = lower value 1.02 | S. cerevisiae deletion strains, locus YLR039C, strain RIC1, stronger effect = lower value 0.992 | S. cerevisiae deletion strains, locus YLR058C, strain SHM2, stronger effect = lower value 1.01 | S. cerevisiae deletion strains, locus YLR102C, strain apc9, stronger effect = lower value 1.01 | S. cerevisiae deletion strains, locus YLR262C, strain YPT6, stronger effect = lower value 0.999 | S. cerevisiae deletion strains, locus YLR268W, strain sec22, stronger effect = lower value 1.01 | S. cerevisiae deletion strains, locus YLR330W, strain CHS5, stronger effect = lower value 1 | S. cerevisiae deletion strains, locus YLR342W, strain FKS1 (second series), stronger effect = lower value 1.04 | S. cerevisiae deletion strains, locus YLR371W, strain rom2, stronger effect = lower value 1.01 | S. cerevisiae deletion strains, locus YLR418C, strain cdc73, stronger effect = lower value 0.992 | S. cerevisiae deletion strains, locus YML016C, strain PPZ1, stronger effect = lower value 0.995 | S. cerevisiae deletion strains, locus YML032C, strain rad52, stronger effect = lower value 1.02 | S. cerevisiae deletion strains, locus YML124C, strain tub3, stronger effect = lower value 1.01 | S. cerevisiae deletion strains, locus YMR078C, strain ctf18, stronger effect = lower value 1.01 | S. cerevisiae deletion strains, locus YMR223W, strain ubp8, stronger effect = lower value 1.01 | S. cerevisiae deletion strains, locus YMR263W, strain SAP30, stronger effect = lower value 1 | S. cerevisiae deletion strains, locus YMR307W, strain GAS1, stronger effect = lower value 1.03 | S. cerevisiae deletion strains, locus YNL067W, strain RPL9B, stronger effect = lower value 1.02 | S. cerevisiae deletion strains, locus YNL128W, strain TEP1, stronger effect = lower value 0.99 | S. cerevisiae deletion strains, locus YNL153C, strain GIM3, stronger effect = lower value 1 | S. cerevisiae deletion strains, locus YNL233W, strain BNI4, stronger effect = lower value 0.998 | S. cerevisiae deletion strains, locus YNL250W, strain rad50, stronger effect = lower value 1.02 | S. cerevisiae deletion strains, locus YNL271C, strain bni1, stronger effect = lower value 1.01 | S. cerevisiae deletion strains, locus YNL298W, strain CLA4, stronger effect = lower value 1.01 | S. cerevisiae deletion strains, locus YNL307C, strain MCK1, stronger effect = lower value 1.02 | S. cerevisiae deletion strains, locus YNL322C, strain KRE1, stronger effect = lower value 1.01 | S. cerevisiae deletion strains, locus YNR052C, strain pop2, stronger effect = lower value 1.02 | S. cerevisiae deletion strains, locus YOL006C, strain TOP1, stronger effect = lower value 0.996 | S. cerevisiae deletion strains, locus YOL012C, strain htz1 0.919 | S. cerevisiae deletion strains, locus YOL147C, strain pex11, stronger effect = lower value 1.01 | S. cerevisiae deletion strains, locus YOR061W, strain CKA2, stronger effect = lower value 1 | S. cerevisiae deletion strains, locus YOR069W, strain VPS5, stronger effect = lower value 1.01 | S. cerevisiae deletion strains, locus YOR136W, strain idh2, stronger effect = lower value 1.03 | S. cerevisiae deletion strains, locus YOR144C, strain elg1, stronger effect = lower value 1.01 | S. cerevisiae deletion strains, locus YOR184W, strain ser1, stronger effect = lower value 1.03 | S. cerevisiae deletion strains, locus YOR316C, strain cot1, stronger effect = lower value 1.01 | S. cerevisiae deletion strains, locus YPL055C, strain LGE1, stronger effect = lower value 1 | S. cerevisiae deletion strains, locus YPL241C, strain CIN2, stronger effect = lower value 1 | S. cerevisiae deletion strains, locus YPR119W, strain clb2, stronger effect = lower value 1.01 | S. cerevisiae deletion strains, locus YPR141C, strain kar3, stronger effect = lower value 1.01 | S. cerevisiae deletion strains, locus YPR163C, strain tif3, stronger effect = lower value 1.02 | S. cerevisiae deletion strains, locus YPR167C, strain met16, stronger effect = lower value 1.01 | S. cerevisiae deletion strains, strain wtn01, stronger effect = lower value 1 | S. cerevisiae strains, strain wild type, stronger effect = lower value 1.04
